In all, about 52,000 compounds went through this assay and about 4,300 (8.3%) were called active. No stated cut-off is given here; in the data, active means survival mostly below about 52% (no sharp cut-off); inactive means mostly above about 56%. For the sample, actives were picked, then their nearest neighbours and some compounds at random.

The test system of the assay is DeltatarO mutant. The assay is described as follows: S. aureus survival, RN4220 and DeltatarO strains – OD600, teichoic acid synthesis inhibitors, primary screen (AID 463173). As to conditions: S. aureus RN4220 wild type/DeltatarO growth, OD600, 18 h, hits give low values, screened at 18.75 µg/mL (by protocol).
Consider `Ic1ccc(Nc2nc3nonc3nc2N/N=C\c2ccco2)cc1`, for which the survival was 53% (inactive).

Take `COc1ccc(C2=CC(c3ccccc3F)n3ncc(C(=O)Nc4ccc(C)cc4)c3N2)cc1` (stereo not given): the survival was 107% (inactive).

Take `COc1ccc2ncc3c(-c4ccccc4)nn(-c4ccc(C)c(C)c4)c3c2c1`: the survival was 18% (active).

In the case of `CCC(=O)N1CCc2cc(Br)cc(S(=O)(=O)N3CCC(C(=O)Nc4ccccc4F)CC3)c21`, the survival was 43% (active).

Consider `CCC(C(=O)N1CCN(c2cc(C)ccc2C)CC1)n1nc(C)n2c(cc3occc32)c1=O` (stereo not given), for which the survival was 43% (active).

For the molecule `COc1cccc(CNC(=O)c2cc3c(s2)-c2ccccc2OC3)c1`, the survival was 42% (active).

With `O=C(Cc1ccc(Cl)cc1)Nc1ccc2nn(-c3ccccc3)nc2c1`, the survival is 81% (inactive).

Turning to `COc1cccc(-c2cn3c(n2)sc2cc(C(=O)NCc4ccccc4F)ccc23)c1`, the survival was 60% (inactive).

For the molecule `CC(=O)c1cccc(NC(=O)[C@H](Cc2ccccc2)N2Cc3ccccc3C2=O)c1`, the survival was 67% (inactive).

On to `COc1ccccc1CC(=O)Nc1ccc2nc(N3CCC(C)CC3)cc(C)c2c1`, for which the survival was 61% (inactive).

With `O=C(NCCc1ccccc1)c1ccc2c(c1)N(Cc1ccc(F)cc1Cl)C(=O)CS2`, the survival was 55% (active).

For the molecule `O=C(Nc1cnn(C23CC4CC(CC(C4)C2)C3)c1)c1cc(-c2ccccc2)on1`, the survival was 101% (inactive).

As for `CCCOc1cccc(C2c3c(oc4cc(C)c(C)cc4c3=O)C(=O)N2CCCN2CCOCC2)c1` (stereo not given), the survival is 64% (inactive).

As for `COCCCn1c(=O)c2sccc2n2c(CCCC(=O)Nc3ccc(F)c(F)c3)nnc12`, the survival was 83% (inactive).

`N#Cc1ccc(CSCC(=O)NN=C2CCCC2)cc1`: the survival is 65% (inactive).

Regarding `CCOC(=O)c1ccc(NC(=O)C2CC(=O)N3CCCN=C3S2)cc1` (stereo not given), the survival was 94% (inactive).

Turning to `CCC(C)NC(=O)Cn1ccc2cc(S(=O)(=O)N3CCCCCC3)ccc21` (stereo not given), the survival is 118% (inactive).

Take `O=C(CSc1nnc(NC(=O)NC2CCCCC2)s1)Nc1ccccc1F`: the survival is 79% (inactive).

With `CCS(=O)(=O)N1CCc2cc(C(=O)Nc3cc(C(F)(F)F)ccc3Cl)ccc21`, the survival is 48% (inactive).

Take `CCOc1ccc(Cn2c(=O)sc3ccccc32)cc1`: the survival is 85% (inactive).

`COc1cccc(C(=O)c2cn(CC(=O)Nc3ccc4c(c3)OCCO4)c3nc(C)ccc3c2=O)c1`: the survival is 68% (inactive).

As to `Cc1cc(C)cc(NC(=O)C(=O)NCC(c2cccnc2)N2CCc3ccccc32)c1` (stereo not given), the survival was 43% (active).

Consider `CCOC(=O)c1ccc(NC(=O)c2nc(SC(C)C)ncc2Cl)cc1`, for which the survival is 107% (inactive).

Regarding `COc1ccccc1Nc1nc(-c2ccccc2Cl)c2cc(Br)ccc2n1`, the survival was 125% (inactive).

`COc1cc(O)ccc1C1CC(=O)Nc2c1c(=O)nc(SCc1ccccc1C)n2C` (stereo not given): the survival was 93% (inactive).

Turning to `CSCCC(NS(=O)(=O)c1ccc2c(c1)oc(=O)n2C)C(=O)NCc1ccc(Cl)cc1` (stereo not given), the survival is 92% (inactive).

Take `O=C(NC1CCN(C(=O)Nc2cccc(F)c2)CC1)c1ccco1`: the survival is 88% (inactive).

Turning to `Fc1ccc(Nc2c3c(nc4ccccc24)CCC3)cc1`, the survival was 69% (inactive).

Take `Cc1cn(S(=O)(=O)c2ccc(F)c(Cl)c2)cn1`: the survival was 91% (inactive).

For the molecule `CCc1cccc(CC)c1NC(=O)Cn1nnc2sc3c(c2c1=O)CCCC3`, the survival is 142% (inactive).

As to `COc1ccc(OC)c(CCNC(=O)C2CCN(c3ncnc4c3nc3n4CCCCC3)CC2)c1`, the survival is 80% (inactive).

Regarding `Cc1ccc(NC(=O)Cn2cc3c(n2)CCCCC3)cc1`, the survival was 77% (inactive).

Take `O=C(COCc1cc(-c2ccc(F)cc2)on1)Nc1cc(Cl)ccc1O`: the survival is 74% (inactive).

`Cc1cc(SCC(=O)Nc2nsc(-c3ccc(C(C)(C)C)cc3)n2)nc2ccccc12`: the survival is 13% (active).

For the molecule `CCOC(=O)c1c(NC(=O)CCCOc2ccc(C(C)(C)C)cc2)sc2c1CCC2`, the survival was 9% (active).

Regarding `Cc1nnc(NC(=O)CSCc2cc(=O)c3ccc(C)c(C)c3[nH]2)s1`, the survival is 73% (inactive).

Regarding `CCOc1cccc(C(=O)Nc2ccc3oc(-c4cccnc4)nc3c2)c1`, the survival is 56% (inactive).

For the molecule `Cc1ccc(CNC(=O)Cn2c(=O)ccc3cc(S(=O)(=O)N4CCCC4)ccc32)cc1`, the survival was 92% (inactive).

For `COc1ccc(C(=O)Nc2ccc(-c3nc4ncccc4o3)cc2C)cc1Br`, the survival was 37% (active).

Turning to `O=C(NCCn1cc(SCc2ccccc2Cl)c2ccccc21)c1cccs1`, the survival was 57% (inactive).

With `O=C(c1cc2c(Cl)nc3ccccc3c2s1)N1CCCCC1`, the survival is 46% (active).

For the molecule `Cc1ccc(-n2ncc3c(N(CC(C)C)CC(C)C)ncnc32)c(C)c1`, the survival was 78% (inactive).

With `COc1cc(Nc2nc(SCc3ccc(Cl)cc3)nc3ccccc23)cc(OC)c1`, the survival was 91% (inactive).

Regarding `Cc1ccccc1Nc1c(-c2ccc(N3CCOCC3)cc2)nc2ncccn12`, the survival was 83% (inactive).

As for `CCNc1ccc(-c2nc(-c3ccccn3)no2)cc1[N+](=O)[O-]`, the survival is 60% (inactive).

In the case of `CCOc1cccc2cc(-c3nc4sc(C(=O)Nc5ccc(C)cc5)c(C)c4c(=O)[nH]3)c(=O)oc12`, the survival was 51% (inactive).

With `Cc1cccn2c(=O)c(/C=C(\C#N)c3nc4ccccc4[nH]3)c(Oc3ccc(C(C)(C)C)cc3)nc12`, the survival was 93% (inactive).

For the molecule `Cc1ccc(CNC(=O)C2CCCN(Cc3nc(-c4cccc(C)c4)oc3C)C2)cc1` (stereo not given), the survival was 41% (inactive).

On to `CCOc1ccccc1NC(=O)CSc1nc2ccccc2nc1N1CCOCC1`, for which the survival is 4% (active).

Take `Cc1cccc(-n2ncc(C(=O)N3CCN(C(=O)c4ccco4)CC3)c2C2CCN(C(=O)OC(C)(C)C)CC2)c1`: the survival was 62% (inactive).

For `CC(C)CCOc1ccccc1Cn1c(=O)sc2ccccc21`, the survival is 3% (active).

On to `CCc1ccc2oc(C(=O)Nc3nc(-c4ccccc4)ns3)c(C)c2c1`, for which the survival was 53% (inactive).

Regarding `O=C(CN1C(=O)C(c2ccc(F)cc2)=NC12CCCCCC2)Nc1ccccc1Cl`, the survival is 84% (inactive).

Regarding `CCc1nn(CC(=O)NCCC(C)C)c(=O)c2cc3occc3n12`, the survival is 125% (inactive).

Take `O=C(O)CCC(=O)Nc1sc2c(c1C(=O)Nc1ccccc1)CCCCC2`: the survival was 92% (inactive).

As to `CN1CCc2c(sc(NC(=O)CSc3ccccc3)c2-c2nc3ccccc3s2)C1`, the survival is 73% (inactive).

As to `COc1cccc(N2CC(NC(=O)c3cccs3)CC2=O)c1` (stereo not given), the survival is 74% (inactive).

Turning to `COc1cccc(CNC(=O)c2ccc3c(c2)N(C)C(=O)C2CCCCN32)c1` (stereo not given), the survival is 72% (inactive).

For `CNc1nc(OCC#N)nc(N2CCCCC2)n1`, the survival was 110% (inactive).

On to `COc1ccc(-c2cn3c(n2)sc2cc(C(=O)NCCCN4CCCCC4)ccc23)cc1`, for which the survival is 69% (inactive).

On to `O=C(CSc1nc2ccccc2n1Cc1cccc(F)c1)N1CCN(c2ccc(F)cc2)CC1`, for which the survival was 64% (inactive).

Turning to `CCC(Sc1nc2ccccc2c2nc(CCn3c(C)nc4ccccc43)nn12)C(=O)Nc1ccc(F)cc1` (stereo not given), the survival is 67% (inactive).

Consider `COc1ccccc1NC(=O)c1c(NCc2sccc2C)sc2c1CCCCC2`, for which the survival was 85% (inactive).

In the case of `C=CCn1c(SCC(=O)c2cccs2)nc2sc(C)cc2c1=O`, the survival was 93% (inactive).

`CCOC(=O)c1cnc2c(C)c(Cl)ccc2c1NCCc1ccc(OC)c(OC)c1`: the survival was 17% (active).

Consider `CC(C)(C)C(=O)CSc1nc2ccsc2c(=O)n1Cc1ccccc1F`, for which the survival was 126% (inactive).

With `CC(=O)N1CCCc2cc(S(=O)(=O)N3CCCC(C(=O)Nc4cccc(Cl)c4C)C3)ccc21` (stereo not given), the survival is 67% (inactive).

`CCc1nn(CC(=O)Nc2ccc(N(CC)CC)cc2C)c(=O)c2cc3sccc3n12`: the survival is 77% (inactive).

In the case of `O=C(Nc1ccc(F)cc1F)c1cc2c(=O)n3ccccc3nc2s1`, the survival was 75% (inactive).

As for `COc1cc(CNC(=O)c2sc3ncccc3c2-n2cccc2)cc(OC)c1OC`, the survival is 118% (inactive).

Take `CCOc1ccc(N(Cc2ccccc2)C(=O)c2nc(SC)ncc2Cl)cc1`: the survival was 72% (inactive).

For the molecule `Cc1ccc(CNC(=O)c2cc(S(=O)(=O)N3CCCCCC3)cn2C)cc1`, the survival is 74% (inactive).

Consider `Cc1cccc(NC(=O)C(=O)NCC(c2cccnc2)N2CCc3ccccc3C2)c1C` (stereo not given), for which the survival was 86% (inactive).

Turning to `Cc1ccc2c(c1)C(c1ccccc1)N(C(=O)COc1ccc(Cl)cc1Cl)CC(=O)N2` (stereo not given), the survival was 49% (active).

As to `CCCC1CC(C)(c2csc(NCC)n2)OC1=O` (stereo not given), the survival was 71% (active).

Turning to `COc1ccc(-c2nc3nc(C)cc(Nc4cccc(C(F)(F)F)c4)n3n2)cc1`, the survival is 63% (inactive).

Regarding `CCn1c(C(=O)NCCc2ccc(S(N)(=O)=O)cc2)cc2sc(Cl)cc21`, the survival was 71% (inactive).

As for `Cc1ccc(Sc2c(C)nn(C(=O)COc3ccc(F)cc3)c2C)cc1`, the survival was 92% (inactive).

On to `COc1ccccc1N1CCN(S(=O)(=O)c2ccc(-c3coc(C)n3)cc2)CC1`, for which the survival is 71% (inactive).

Consider `COc1ccc(NC(=O)Cn2nc(-c3ccccc3)c3cnc4ccc(C)cc4c32)cc1`, for which the survival was 63% (inactive).

Take `Brc1cccc(Nc2nc3nonc3nc2NCc2ccco2)c1`: the survival was 6% (active).

Take `Cc1ccc2onc(CC(=O)Nc3cc(F)ccc3F)c2c1`: the survival is 48% (inactive).

As for `COc1cccc(NC(=O)CN(C)S(=O)(=O)c2cccs2)c1`, the survival was 108% (inactive).

With `COc1ccc(-c2cc(C(F)(F)F)n3nc(C(=O)O)c(Cl)c3n2)cc1OC`, the survival is 70% (inactive).

As for `O=C(NCCc1ccccc1)c1ccc(CS(=O)Cc2ccc(Cl)cc2)o1` (stereo not given), the survival is 74% (inactive).
